Screening data (PubChem BioAssay)
rCAG binder: molecules binding r(CAG) RNA repeats; r(CAG) RNA repeat, TO-PRO-1 dye displacement fluorescence; inhibition, % at 3 µM; 1.3% of 370,000 active;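 active = inhibition above the plate cutoff, the mean of all test compounds on that plate plus 3 SD, cut at about 35% in these data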;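 note: higher means more dye released from RNA so lower well fluorescence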
NadD block: inhibitors of Staphylococcus aureus NadD | purified NadD enzyme, colorimetric absorbance read-out | inhibition, % at 20 µM | 0.78% of 360,000 active; in the data active = inhibition above about 26%
FAS TE block: FAS thioesterase (human) inhibition. P49327. recombinant FAS-TE, OMFH fluorogenic substrate, fluorescence endpoint. inhibition, % at 15 µM. 0.67% of 360,000 active. AID 602261;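 active = compounds whose normalised, plate-corrected inhibition of enzyme fluorescence in the single-dose primary screen is 50% or more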
NR3A LBD binder: modulators (binders) of human NR3A ligand-binding domain | NR3A LBD differential scanning fluorimetry, Tm shift; 0% = protein alone, 100% = glycine-bound protein | Tm shift relative to glycine control, % at 25 µM | 2.5% of 340,000 active | AID 1259313;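 active = melting temperature shift of at least 10% of the positive control shift, at one fixed dose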
rCAG binder conf: r(CAG) RNA repeat binding, confirmation; 70% of 4,300 active; shares compounds with rCAG binder; inhibition, % at 3 µM; TO-PRO-1 dye displacement fluorescence;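 active = inhibition above a per-plate cutoff, the mean inhibition of sample wells plus 3 SD, cut at about 35% in these data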;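 note: loss of TO-PRO-1 fluorescence as compound displaces dye from 1x1 AA loop RNA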
dCAG dye counter: DNA CAG dye complex inhibition counter-screen | 94% of 4,300 active | AID 652068 | d(CAG) DNA oligo TO-PRO-1 dye displacement, fluorescence | shares compounds with rCAG binder | inhibition, % at 3 µM;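 active = inhibition above its plate's cutoff, the mean test-well inhibition plus 3 SD, cut at about 4.8% in these data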;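 note: hits displace the dye from DNA and so lower well fluorescence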
dCAG dye DR: counter-screen for rCAG binders: inhibitors of DNA CAG TO-PRO-1 complex; 20% of 250 active; DNA CAG/GTC duplex TO-PRO-1 dye displacement fluorescence; IC50, µM; shares compounds with rCAG binder; in the data active = IC50 below about 10 µM
Large screens that a line does not name were inactive (follow-up assays come after a bar, where shown). Shown are actives, neighbours in structure and some others; about 4.3% of the full set was active somewhere.

O=C(Nc1ccccc1C(=O)O)c1cccc(NC(=O)c2ccccc2Br)c1	rCAG binder 47.7 | rCAG binder conf inactive | dCAG dye counter 9.5
CC(C)NC(=O)N[C@H]1C[C@@H]2O[C@H](CO)CC[C@@H]2O[C@@H]1CCc1ccc(-c2ccccc2F)cc1	none (no result: NadD block, FAS TE block, NR3A LBD binder)
COc1ccc(S(=O)(=O)NC(=O)C2(C)CCN2C(=O)Cc2ccc(-c3ccccc3)cc2)cc1 (configuration not stated)	rCAG binder 46 (no result: NR3A LBD binder) | rCAG binder conf 44 | dCAG dye counter 16
CC1(C(=O)NS(=O)(=O)c2ccc3ccccc3c2)CCN1C(=O)Cc1ccc(-c2ccccc2)cc1 (configuration not stated)	rCAG binder 81 (no result: NR3A LBD binder) | rCAG binder conf 77 | dCAG dye counter 36
CCCCCN1CCCCC(NC(=O)c2cc(OC)c(OC)c(OC)c2)C1=O (configuration not stated)	none (no result: NadD block, FAS TE block, NR3A LBD binder)
COc1cc(C2CC(c3ccccc3)=NN2c2ccccc2)ccc1OCC(=O)O (configuration not stated)	rCAG binder 41 | rCAG binder conf 50 | dCAG dye counter 15
CCCc1cc(=O)[nH]c(Nc2ccc(OC)c(Cl)c2)n1	rCAG binder 36 | rCAG binder conf inactive | dCAG dye counter 11
Cc1ccc([C@@H]2CC=C(C(=O)O)[C@H](c3cccc(F)c3)N2S(=O)(=O)c2ccccc2C)cc1	rCAG binder 75.8 | rCAG binder conf 67.0 | dCAG dye counter 28.3
CCOC(=O)Cc1cc(=O)n(-c2nc3ccccc3s2)[nH]1	rCAG binder 73.5 | rCAG binder conf inactive | dCAG dye counter 12.2
CC1(C)CC(=O)C=C(c2ccccc2-c2cccc(C(N)=O)c2)C1=O	none (no result: NadD block, FAS TE block, NR3A LBD binder)
C=CCN(C(=O)Nc1ccc(F)cc1)C1CC(=O)N(c2ccc(OC)cc2)C1=O (configuration not stated)	none
COC(=O)[C@]12C[C@H](CC(=O)N3CCC(c4ccccc4)CC3)C(=O)N(Cc3ccc(Cl)cc3Cl)C1=C[C@H](C(C)C)O[C@@H]2C1CC1	none (no result: NadD block, FAS TE block, NR3A LBD binder)
COc1ccc(S[C@]2(C(=O)N3CCN(c4ncccn4)CC3)CC(=O)N(C(=O)/C=C/c3ccccc3)[C@@H]2c2ccc(OC)cc2)cc1	none (no result: NadD block, FAS TE block, NR3A LBD binder)
CC(=O)c1cc(-c2ccc(Oc3ccccc3)cc2)c(=O)n2c1CCC2	none (no result: NadD block, FAS TE block, NR3A LBD binder)
COc1ccccc1NC(=O)NCCc1c[nH]c2ccccc12	none
COc1ccc(Cl)cc1Nc1nc(-c2sc(NC(=O)CC(C)C)nc2C)cs1	rCAG binder 36.4 | rCAG binder conf inactive | dCAG dye counter 13.5
COC[C@H]1O[C@]2(c3ccccc3)CO[C@H]1[C@@H](/C=C/c1ccccc1)C2	none (no result: NadD block, FAS TE block, NR3A LBD binder)
Nc1ccc(S(=O)(=O)Nc2nc(-c3ccccc3)cc(-c3ccccc3O)n2)cc1	rCAG binder 57.8 (no result: NR3A LBD binder) | rCAG binder conf 53.8 | dCAG dye counter 18.3
COC(=O)[C@H](C(C)C)N(Cc1cn(Cc2ccccc2)nn1)S(=O)(=O)c1ccccc1Br	none (no result: NadD block, FAS TE block, NR3A LBD binder)
O=C(O)[C@H](Cc1ccccc1)NC(=O)C(c1ccccc1)(c1ccccc1)c1ccccc1	rCAG binder 38 | rCAG binder conf 53 | dCAG dye counter 13
CC1(C(=O)NS(=O)(=O)c2ccc3c(c2)CCO3)CCN1C(=O)Cc1ccc(-c2ccccc2)cc1 (configuration not stated)	rCAG binder 47 (no result: NR3A LBD binder) | rCAG binder conf 70 | dCAG dye counter 27 | dCAG dye DR inactive
O=C(/C=C1\C(=O)Nc2ccccc21)/C=C1\C(=O)Nc2ccccc21	rCAG binder 39 | rCAG binder conf inactive | dCAG dye counter 20
COc1ccccc1COc1ccc2c(C)c(CC(=O)O)c(=O)oc2c1C	rCAG binder 37 | rCAG binder conf 39 | dCAG dye counter 10
NC(c1csc(NC(=O)Nc2cccc(Cl)c2)n1)c1ccccc1Cl (configuration not stated)	rCAG binder 41 (no result: NR3A LBD binder) | rCAG binder conf 50 | dCAG dye counter 17
COc1ccc(C=Nn2c(-c3ccc(F)cc3)n[nH]c2=S)c(OC)c1OC	none (no result: NadD block, FAS TE block, NR3A LBD binder)
COc1ccc(Cn2ccc3ccc(-c4ccc5ccn(C(=O)C6CC6)c5c4)cc32)cc1	none (no result: NadD block, FAS TE block, NR3A LBD binder)
COCCNC(=O)c1cc2c(c(-c3cccc(-c4cc5ccccc5o4)c3)n1)[C@H](CCO)N(S(=O)C(C)(C)C)C2 (some centres not stated)	none (no result: NR3A LBD binder)
Cc1cccc(NC(=O)CN2C(=O)S/C(=C\c3cccn3-c3cccc(C(=O)O)c3)C2=O)c1	rCAG binder 84 | rCAG binder conf 81 | dCAG dye counter 49
Cc1cccc(N2C(=O)C(O)=C(C(=O)c3cccs3)C2c2ccc(C(C)C)cc2)n1 (configuration not stated)	rCAG binder 48 | rCAG binder conf 39 | dCAG dye counter 11
Cc1nc2nc(C)c(NS(=O)(=O)c3ccc(C4CCCCC4)cc3)c(=O)n2[nH]1	rCAG binder 38.1 | rCAG binder conf 39.6 | dCAG dye counter 9.5
COc1ccc(S(=O)(=O)NCC(=O)N2CCN(c3ccccn3)CC2)c(OC)c1	none (no result: NadD block, FAS TE block, NR3A LBD binder)
O=C(O)CCC(=O)Nc1ccc(-c2csc(Nc3cccc4ccccc34)n2)cc1	rCAG binder 49.4 | rCAG binder conf 49.0 | dCAG dye counter 18.0
Cc1ccc(S(=O)(=O)N2[C@@H](c3ccc(Cl)cc3)C(C(=O)O)=CC[C@H]2c2ccc(Cl)cc2)cc1	rCAG binder 82 | rCAG binder conf 84 | dCAG dye counter 53
CCC1CN(C(=O)Nc2ccc(C)cc2)c2cc(C)ccc2O1 (configuration not stated)	none
CCOc1ccc(-n2c(SCC(=O)Nc3ccc(S(=O)(=O)Nc4nccs4)cc3)nnc2-c2ccccc2)cc1	rCAG binder 80.3 (no result: NadD block, FAS TE block, NR3A LBD binder) | rCAG binder conf 72.5 | dCAG dye counter 38.4
O=C1NN(c2ccc(Cl)cc2)C(=O)/C1=C\c1ccc(-c2cccc(C(=O)O)c2)o1	rCAG binder 97 | rCAG binder conf 66 | dCAG dye counter 28
Cc1cc(C)c(S(=O)(=O)/N=C2\C=C(NS(=O)(=O)c3ccccc3)C(=O)c3ccccc32)c(C)c1	rCAG binder 45, NadD block 30 | rCAG binder conf 85 | dCAG dye counter 57
Cc1ccc(S(=O)(=O)N2[C@@H](c3cccc(Cl)c3)C(C(=O)O)=CC[C@H]2c2ccc(C(C)C)cc2)cc1	rCAG binder 85 | rCAG binder conf 80 | dCAG dye counter 45
O=C(NCCCn1ccnc1)c1cn(-c2ccccc2)nc1-c1ccc(F)cc1	none
Cc1nnc(SCc2cc([N+](=O)[O-])cc3c2OCOC3)n(N)c1=O	none
Cc1c(Cc2ccccc2)c(=O)oc2cc(OCC(=O)N[C@@H](Cc3ccccc3)C(=O)O)ccc12	rCAG binder 42.2 | rCAG binder conf 44.9 | dCAG dye counter 12.3
S=c1[nH]nc(-c2ccco2)n1/N=C/c1ccc(Cl)cc1Cl	rCAG binder 35 | rCAG binder conf 64 | dCAG dye counter 19
